Laboratory results published in the supplement of paper PMC6555819.

Experiments:
Experiment in all cases: PBM binding z-score (relative to random genomic background probes); higher = stronger binding; sequences stand for … in GC…GCGATTGACAGCGTAGAATGAAGG
[1] = test system: FXR:RXRa (NR concentration 270 nM, RXRa partner concentration 90 nM)
Summary of the method: (§1)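 Custom Agilent 4×180K protein-binding microarrays carried double-stranded probes. Their 34-nt variable regions held direct-repeat seeds, single-nucleotide variants, half-site ablations and random human genomic background sequences. Arrays were incubated 1 h with ligand-free nuclear receptor dimers in PBS pH 7.4, 2% milk, 0.02% Triton X-100, 1 mM DTT, 0.2 mg/mL BSA and 0.4 mg/ml salmon testes DNA. Antibodies against each partner (one per run) detected binding, and scanned fluorescence was regression-normalized. Binding z-scores use random background probes as reference.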

[2] = test system: LXRa:RXRa (NR concentration 270 nM, RXRa partner concentration 90 nM)
Summary of the method: as §1

[3] = test system: LXRa homodimer (NR concentration 270 nM)
Summary of the method: as §1

[4] = test system: LXRb:RXRa (NR concentration 270 nM, RXRa partner concentration 90 nM)
Summary of the method: as §1

[5] = test system: LXRb homodimer (NR concentration 270 nM)
Summary of the method: as §1

[6] = test system: PPARa:RXRa (NR concentration 270 nM, RXRa partner concentration 90 nM)
Summary of the method: as §1

[7] = test system: PPARg:RXRa (NR concentration 180 nM, RXRa partner concentration 90 nM)
Summary of the method: as §1

[8] = test system: PPARg:RXRa 270nM:90nM, anti-RXR (NR concentration 270 nM, RXRa partner concentration 90 nM)
Summary of the method: as §1

[9] = test system: PPARg:RXRa 30nM:10nM, anti-RXR (NR concentration 30 nM, RXRa partner concentration 10 nM)
Summary of the method: as §1

[10] = test system: PPARg:RXRa 90nM:30nM, anti-RXR (NR concentration 90 nM, RXRa partner concentration 30 nM)
Summary of the method: as §1

Sequence | PBM binding z-score [1] | PBM binding z-score [2] | PBM binding z-score [3] | PBM binding z-score [4] | PBM binding z-score [5] | PBM binding z-score [6] | PBM binding z-score [7] | PBM binding z-score [8] | PBM binding z-score [9] | PBM binding z-score [10]
ACTATTAGTTGACTTATGGCAACCGATACGACGC | 0.061 | 0.293 | 0.179 | 0.682 | 0.995 | 0.117 | 1.04 | 0.488 | 0.748 | 0.352
ATATTTAGGTTATCGGGTCATTCAGTTTGCGCAT | 3.46 | 3.38 | 3.11 | 3.44 | 2.37 | 4.75 | 5.55 | 5.51 | 3 | 4.66
GCGACTGGGGCATCATCAGGTTACCATAACTTAA | 0.261 | 0.0527 | 0.169 | 1.57 | -0.509 | 1.46 | 1.1 | 0.894 | -0.0999 | 0.381
TCGAGTAGGTTAGGTGCATTCAGAATGGCGTCGA | -0.264 | -0.0402 | -0.55 | 0.172 | -1.05 | 0.236 | -0.209 | 0.709 | 0.736 | 0.505
TCTAGCCGGCCAGAGGGTCACTCAAGAGGTACGG | 1.12 | 0.885 | -0.666 | 1.07 | -1.11 | 2.03 | 0.575 | 1.57 | 1.39 | 1.44
CCTATTAGTTCACCATAAGGGCAACCGAAGCTCG | 1.35 | 2.07 | 0.985 | 1.29 | 0.844 | 1.67 | 0.515 | 0.652 | -0.043 | 0.491
CCTACTGGGCCACGATAGGTCATTGATTCAGTGA | 0.91 | 3.95 | 1.66 | 1.74 | -0.503 | 2.79 | 2.44 | 3.11 | 0.577 | 1.86
CCTGCTGGGTCATGGTCAGCTAATCTACAGTATG | 2.47 | 1.59 | -0.658 | 1.42 | -0.697 | 3.32 | 1.97 | 2.53 | 0.317 | 1.69
CCTATTAGTCGACCATAAGGGCAACCGAAGCTCG | 0.245 | 0.0274 | -0.217 | 0.208 | 0.406 | 0.539 | 0.531 | 0.353 | -0.22 | 0.358
TAGCCTAGGTCTTGCGGGCCAGTATAGTGTCGGC | -0.844 | -0.906 | -0.807 | -1.17 | -1.2 | -0.636 | -0.663 | -0.775 | -0.745 | -1.05
TTACCAATGTGAAGGTCGTTGATCCCTCTGTAGA | 1.87 | 2.22 | 0.434 | 1.74 | 0.0606 | 1.3 | -0.039 | 1.1 | 1.12 | 0.829
AGAACGAGGGCACGCCGAGTTGATAGCAGAGTAG | 0.906 | 0.551 | -0.503 | 0.0965 | -0.66 | 2.36 | 2.1 | 1.92 | 0.0797 | 0.871
CCTTACGGGTCACTCCAGGTTATACCATCGGAGT | 4.89 | 7.62 | 2.1 | 5.35 | 0.431 | 4.44 | 3.61 | 3.66 | 1.11 | 2.42
TCATATAGGTAAATGCTAGCTGAAAGTCCGATCT | 0.654 | 0.665 | -0.000947 | 0.713 | -0.112 | 1.04 | 0.413 | 1.96 | 3.71 | 2.81
ATCGAAAGGTCGTAGGTGAGTATACCCACCCGAA | 5.3 | 4.31 | 0.335 | 3.11 | 0.812 | 5.14 | 4.11 | 4.56 | 1.68 | 3.46
GCTAGTTGGTCAGTAAAAGGTCACCCACCGGTCG | 3.38 | 4.1 | 4.23 | 3.6 | 0.649 | 4.11 | 2.48 | 4.29 | 2.04 | 3.67
TCTTGTAGATCAACAGGAGGTTAAGTAAGATCGA | 0.451 | 1.3 | 0.363 | 1.17 | -0.23 | 1.52 | -0.0593 | 1.22 | 2.44 | 1.51
CGTCCAAGGTCAATGCTAGGTCAGTGATAGCATT | 6.64 | 5.38 | 2.71 | 4.07 | 0.685 | 5.03 | 4.12 | 4.4 | 1.74 | 3.05
TGAATGAGGTTATTAGATCAGGGAACGTTGCAAA | 1.98 | 1.62 | 0.0291 | 1.3 | 0.0407 | 3.09 | 2.46 | 2.61 | 0.886 | 1.65
GCTATTAGTTGCAAGGGCAACCGAATGATTCTCG | 0.225 | 0.26 | -0.0244 | 0.193 | 0.0622 | 0.193 | 0.483 | 0.912 | 0.0952 | 0.546
AGAACTAGGGCACGCTGAGTTGATAGCAGAGTAG | -0.159 | -0.0416 | -0.762 | -0.394 | -0.896 | 3.01 | 5.21 | 4.47 | 1.85 | 3.37
ATATGTAGGTTTTCGGGTCATTCAGTTTGCGCAT | 3.26 | 2.94 | 1.41 | 3.14 | 1.57 | 4.19 | 3.95 | 4.14 | 1.9 | 3.5
CAAACTAGGTCACAGAGGTCAGAGTCCGTGCGTA | 6.35 | 5.23 | 4.71 | 4.72 | 0.859 | 6.11 | 9.99 | 7.88 | 6.14 | 7.84
CTTCCAAGGTGAACAAGGTCGTTGATTACTATTC | 1.17 | 1.18 | 0.234 | 1.67 | -0.522 | 2.49 | 0.855 | 1.31 | 0.0258 | 0.487
CAAACTTGGTCACAGAGGTCAAAGTCCGTGCGTA | 5.4 | 5.01 | 5.81 | 5.15 | 1.63 | 5.31 | 4.74 | 5.07 | 2.04 | 4.21
